Measured values as given in PubChem BioAssay (Tox21).
Where “and” joins values, the source holds several entries; their conditions need not be identical. Equal values may be shown once. Records with an inconclusive call do not appear. Calls of active or inactive are those of the source. The call rests on the fitted dose curve; in most records, active means well fitted curve in the direction sought with a large enough effect in the repeat runs; inconclusive means weak or mixed curves; inactive means no such curve, though single readings can be large; an effect the other way counts as inactive or inconclusive.

How the values were obtained:
[1] = qHTS RealTime-Glo MT Cell Viability Assay in HepG2 cells - 40 hour (AID 1224870); further: nearly all actives have a fitted effect of over 50% in size
Summary of the method: (§1)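 HepG2 cells (600/well) mixed with RealTime-Glo MT reagent, settled 5 h at 37 C/5% CO2 before compound addition. Nonlytic NanoLuc luminescence from viable-cell prosubstrate reduction read repeatedly during 40 h treatment at 37 C.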

[2] = A CellTox Green Cytotoxicity Assay to monitor cytotoxicity in HEK293 cells - 40 hour (AID 1224871); further: nearly all actives have a fitted effect of over 45% in size; further: potency means the concentration at half of the fitted maximal effect
Summary of the method: (§2)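 Each value comes from one timepoint of a single continuous run in which HEK293 cells with CellTox Green were exposed to compound for up to 40 h at 37 C, dye fluorescence rising with cell death.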

[3] = qHTS RealTime-Glo MT Cell Viability Assay in HEK293 cells - 16 hour (AID 1224872); further: nearly all actives have a fitted effect of over 50% in size; further: potency means the concentration at half of the fitted maximal effect; on activity change, negative = cytotoxicity: top concentration of the series differs between compounds
Summary of the method: (§3)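 Tox21 10K qHTS, HEK293, 600 cells/well, RealTime-Glo reagent co-dispensed with cells; 5 h preincubation, compound by pintool, 37 C, luminescence at 0–40 h.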

[4] = qHTS RealTime-Glo MT Cell Viability Assay in HEK293 cells - 40 hour (AID 1224874); details: RealTime-Glo luminescence; max response: hits give low values; further: nearly all actives have a fitted effect of over 50% in size
Summary of the method: (§4)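 qHTS format; HEK293 cells with NanoLuc/prosubstrate reagent, 37 C/5% CO2 for 5 h pre-dosing; compounds 23 nL in DMSO; luminescence at each time point reflects viable cells.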

[5] = A CellTox Green Cytotoxicity Assay to monitor cytotoxicity in HEK293 cells - 24 hour (AID 1224875); further: series mostly up to about 77 µM; nearly all actives have a fitted effect of over 45% in size
Summary of the method: as §2

[6] = A CellTox Green Cytotoxicity Assay to monitor cytotoxicity in HepG2 cells - 16 hour (AID 1224876); further: nearly all actives have a fitted effect of over 45% in size
Summary of the method: (§5)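 Continuous culture of HepG2 cells with a membrane-impermeant DNA dye; rising fluorescence marks dead cells. Compound exposure lasted up to 40 h at 37 C, with reads every 8 h from 0 h.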

[7] = qHTS RealTime-Glo MT Cell Viability Assay in HepG2 cells - 32 hour (AID 1224877); further: nearly all actives have a fitted effect of over 55% in size
Summary of the method: (§6)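 Cells + NanoLuc/prosubstrate dispensed (600 cells/well) → 5 h at 37 C/5% CO2 → compounds in DMSO transferred → 40 h incubation at 37 C, luminescence read at 0, 8, 16, 24, 32, 40 h.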

[8] = A CellTox Green Cytotoxicity Assay to monitor cytotoxicity in HepG2 cells - 24 hour (AID 1224878); further: nearly all actives have a fitted effect of over 45% in size
Summary of the method: as §5

[9] = A CellTox Green Cytotoxicity Assay to monitor cytotoxicity in HepG2 cells - 40 hour (AID 1224879); further: nearly all actives have a fitted effect of over 40% in size
Summary of the method: as §5

[10] = qHTS RealTime-Glo MT Cell Viability Assay in HEK293 cells - 0 hour (AID 1224880)
Summary of the method: as §4

[11] = A CellTox Green Cytotoxicity Assay to monitor cytotoxicity in HEK293 cells - 32 hour (AID 1224881); further: nearly all actives have a fitted effect of over 40% in size
Summary of the method: as §2

[12] = A CellTox Green Cytotoxicity Assay to monitor cytotoxicity in HepG2 cells - 0 hour (AID 1224882); further: nearly all actives have a fitted effect of over 35% in size
Summary of the method: as §5

[13] = A CellTox Green Cytotoxicity Assay to monitor cytotoxicity in HepG2 cells - 32 hour (AID 1224883); further: nearly all actives have a fitted effect of over 50% in size
Summary of the method: as §5

[14] = A CellTox Green Cytotoxicity Assay to monitor cytotoxicity in HEK293 cells - 8 hour (AID 1224884); further: nearly all actives have a fitted effect of over 35% in size
Summary of the method: as §2

[15] = qHTS RealTime-Glo MT Cell Viability Assay in HepG2 cells - 16 hour (AID 1224885); further: nearly all actives have a fitted effect of over 50% in size
Summary of the method: as §6

[16] = qHTS RealTime-Glo MT Cell Viability Assay in HEK293 cells - 24 hour (AID 1224886); further: nearly all actives have a fitted effect of over 50% in size; further: potency means the concentration at half of the fitted maximal effect; on activity change, negative = cytotoxicity: top concentration of the series differs between compounds
Summary of the method: as §3

[17] = qHTS RealTime-Glo MT Cell Viability Assay in HEK293 cells - 8 hour (AID 1224887); further: nearly all actives have a fitted effect of over 50% in size; further: potency means the concentration at half of the fitted maximal effect; on activity change, negative = cytotoxicity: top concentration of the series differs between compounds
Summary of the method: as §4

[18] = qHTS RealTime-Glo MT Cell Viability Assay in HepG2 cells - 0 hour (AID 1224889); further: nearly all actives have a fitted effect of over 50% in size
Summary of the method: as §6

[19] = qHTS RealTime-Glo MT Cell Viability Assay in HepG2 cells - 8 hour (AID 1224873); further: nearly all actives have a fitted effect of over 55% in size; further: potency means the concentration at half of the fitted maximal effect
Summary of the method: as §1

[20] = A CellTox Green Cytotoxicity Assay to monitor cytotoxicity in HEK293 cells - 16 hour (AID 1224888); further: nearly all actives have a fitted effect of over 35% in size
Summary of the method: as §2
On the % scale 0 is the no-effect control and ±100 the full control effect.

CN1CC(=O)NC1=N
inactive: Potency [1] | Potency [2] | Potency [3] | max response [4] 9.12% | Potency [5] | Potency [6] | Potency [7] | Potency [8] | Potency [9] | Potency [10] | Potency [11] | Potency [12] | Potency [13] | Potency [14] | Potency [15] | Potency [16] | Potency [17] | Potency [18]

CCOc1ccc(C(=O)OCCN(CC)CC)cc1
inactive: Potency [1] | Potency [2] | Potency [3] | Potency [19] | max response [4] 4.37% | Potency [6] | Potency [7] | Potency [9] | Potency [10] | Potency [11] | Potency [12] | Potency [13] | Potency [14] | Potency [15] | Potency [16] | Potency [17] | Potency [20] | Potency [18]

NS(=O)(=O)c1cc(C(=O)NN2C[C@H]3[C@H]4CCC(C4)[C@H]3C2)ccc1Cl
inactive: Potency [1] | Potency [2] | Potency [3] | Potency [19] | max response [4] -21.1% | Potency [6] | Potency [7] | Potency [8] | Potency [9] | Potency [10] | Potency [12] | Potency [14] | Potency [15] | Potency [16] | Potency [17] | Potency [18]

CCC(C)S (stereo not drawn)
inactive: activity change, negative = cytotoxic [1] 2.53% [at 2.72 µM] | cytotoxicity increase [2] -0.869% [at 2.72 µM] | activity change, negative = cytotoxicity [3] 0.797% [at 2.72 µM] | max response [4] 2.1% | activity change [5] 2.02% [at 2.72 µM, hits give high values] | cytotoxicity increase [6] 0.507% [at 2.72 µM] | activity change, negative = cytotoxic [7] -0.778% [at 2.72 µM] | cytotoxicity [8] 1.18% [at 2.72 µM] | cytotoxicity increase [9] -0.0934% [at 2.72 µM] | activity change, negative = cytotoxicity [10] 2.99% [at 2.72 µM] | cytotoxicity increase [11] 1.61% [at 2.72 µM] | cytotoxicity [12] -2.37% [at 2.72 µM] | cytotoxicity increase [13] 1.17% [at 2.72 µM] | cytotoxicity increase [14] 0.141% [at 2.72 µM] | activity change, negative = cytotoxic [15] -0.5% [at 2.72 µM] | activity change, negative = cytotoxicity [16] 1.35% [at 2.72 µM] | activity change, negative = cytotoxicity [17] 2.1% [at 2.72 µM] | activity change [20] 1.7% [at 2.72 µM, hits give high values] | activity change, negative = cytotoxicity [18] 5.41% [at 2.72 µM]

NC(=O)Nc1ccccc1
inactive: Potency [1] | Potency [2] | Potency [3] | Potency [19] | Potency [6] | Potency [7] | Potency [8] | Potency [9] | Potency [10] | Potency [12] | Potency [13] | Potency [14] | Potency [15] | Potency [16] | Potency [17] | Potency [20] | Potency [18]

CC(C)(C)c1ccc(O)c(O)c1
active: Potency [2] 38.9 µM | Potency [3] 25.4 µM and 13.8 µM | Potency [19] 34.7 µM | Potency [16] 22.6 µM and 13.8 µM | Potency [17] 40.2 µM and 45.3 µM
inactive: Potency [1] | Potency [6] | Potency [8] | Potency [9] | Potency [10] | Potency [12] | Potency [13] | Potency [14] | Potency [20] | Potency [18]

CCOC(=O)c1ccc(C)cc1
inactive: Potency [1] | Potency [2] | Potency [3] | Potency [19] | Potency [5] | Potency [6] | Potency [7] | Potency [9] | Potency [10] | Potency [12] | Potency [13] | Potency [14] | Potency [15] | Potency [16] | Potency [17] | Potency [20] | Potency [18]

Nc1ccc(S(=O)(=O)Nc2ccnn2-c2ccccc2)cc1
inactive: activity change, negative = cytotoxic [1] 0.768% [at 15.8 µM] | Potency [2] | activity change, negative = cytotoxicity [3] 9.13% [at 15.8 µM] | viability change, negative = cytotoxic [19] -7.88% [at 15.8 µM] | max response [4] 3.19% | cytotoxicity increase [6] 2.84% [at 15.8 µM] | activity change, negative = cytotoxic [7] 1.3% [at 15.8 µM] | cytotoxicity [8] -1.77% [at 15.8 µM] | cytotoxicity increase [9] 1.49% [at 15.8 µM] | cytotoxicity [12] 3.97% [at 15.8 µM] | cytotoxicity increase [14] 1.9% [at 15.8 µM] | activity change, negative = cytotoxic [15] -1.35% [at 15.8 µM] | activity change, negative = cytotoxicity [16] 7.4% [at 15.8 µM] | activity change, negative = cytotoxicity [17] 7.76% [at 15.8 µM] | activity change [20] 2.29% [at 15.8 µM, hits give high values] | activity change, negative = cytotoxicity [18] -1.91% [at 15.8 µM]

CCC(C)C1CCCCC1=O (stereo not drawn)
inactive: Potency [1] | Potency [2] | Potency [3] | Potency [19] | max response [4] 7.3% | Potency [6] | Potency [7] | Potency [8] | Potency [9] | Potency [11] | Potency [12] | Potency [13] | Potency [14] | Potency [15] | Potency [16] | Potency [17] | Potency [20] | Potency [18]

c1ccc(CC2=NCCN2)cc1
inactive: Potency [1] | Potency [2] | Potency [3] | Potency [19] | Potency [5] | Potency [6] | Potency [7] | Potency [8] | Potency [9] | Potency [10] | Potency [11] | Potency [12] | Potency [13] | Potency [14] | Potency [15] | Potency [16] | Potency [17] | Potency [20] | Potency [18]

CN1CCCC1
inactive: Potency [1] | Potency [2] | Potency [3] | max response [4] 1.57% | Potency [5] | Potency [6] | Potency [7] | Potency [8] | Potency [9] | Potency [10] | Potency [11] | Potency [12] | Potency [13] | Potency [15] | Potency [16] | Potency [20] | Potency [18]

O=C1OC(=O)C2CCCCC12 (stereo not drawn)
inactive: Potency [1] | Potency [2] | Potency [3] | max response [4] 1.13% | Potency [5] | Potency [6] | Potency [7] | Potency [8] | Potency [9] | Potency [10] | Potency [11] | Potency [12] | Potency [13] | Potency [14] | Potency [15] | Potency [16] | Potency [17] | Potency [20] | Potency [18]

N=C(N)c1ccc2cc(OC(=O)c3ccc(N=C(N)N)cc3)ccc2c1
inactive: Potency [1] | Potency [2] | Potency [3] | max response [4] 1.38% | Potency [5] | Potency [6] | Potency [7] | Potency [8] | Potency [9] | Potency [10] | Potency [11] | Potency [12] | Potency [13] | Potency [14] | Potency [15] | Potency [16] | Potency [17] | Potency [20] | Potency [18]
